From PubChem BioAssay (Tox21)
Results filed as inconclusive are left out. Values without a mark were called inactive. The source made the active and inactive calls. Calls follow the shape of the full dose curve.

experiment: qHTS assay to identify small molecule antagonists of the sonic hedgehog signaling (Shh) pathway (AID 1259369); details: NIH/3T3 Gli1-Luc reporter, Shh antagonist, luminescence 24 h; series mostly up to 92.4 µM; activity change, negative = inhibition: at the top concentration; also: nearly all actives have a fitted effect of over 45% in size
Source text: U.S. Tox21 Program National Center for Advancing Translational Sciences [NCATS] NIH Chemical Genomics Center [NCGC] U.S. Environmental Protection Agency [EPA] National Institutes of Environmental Health Sciences [NIEHS] National Toxicology Program [NTP] U.S. Food and Drug Administration [FDA] Tox21 Assay Overview: The sonic hedgehog (Shh) pathway is essential for normal embryonic development. Dysregulation of the Shh pathway can cause severe developmental defects in organs. Therefore chemicals that interfere with the pathway are potential developmental toxicants. A cell line designated 3T3Gli1-Luc (DMB/OARSA/CFSAN/FDA, Laurel, MD), a NIH/3T3 derived clone containing stably integrated Gli1-Luc reporter is used to detect chemical interference of the Shh pathway, by changes in the expression of the firefly Luc gene under the control of the Gli1 transcriptional response element. This cell line was used to screen Tox21 libraries for identifying and prioritizing the potential developmental toxicants that interfere Shh pathway. Conditioned medium-stimulated mode was used to screen for chemicals inhibiting Shh signaling.
Tox21 Assay Protocol Summary: 3T3 Gli1-Luc cells were dispensed at 2,000 per well in 5uL of culture medium into white solid bottom 1536-well plates (Greiner Bio-One, Monroe, NC) using a Multidrop Combi (Thermo Scientific, Waltham, MA) dispenser. The assay plates were incubated at 37 C and 5% CO2 for 4hr, and then 23nL of compounds dissolved in DMSO and positive control were transferred using a Pintool station (Wako, San Diego, CA). The compound transfer was followed by the addition of 1ul conditioned medium or assay buffer using two separate tips of Flying Reagent Dispenser (FRD, Aurora Discovery, San Diego, CA). The assay plates were incubated at 37C and 5% CO2 for 24hr. For luciferase read, 4uL of Amplite Luciferase reporter gene assay reagent (AAT Bioquest, Inc. Sunnyvale, CA) was added to each well of the assay plates using FRD and incubated at room temperature for 30min. The luminescence signal was measured using a ViewLux plate reader (Perkin Elmer, Shelton, CT).
% is scaled to controls: 0 for no effect and ±100 for the full control effect; potency is read from the fitted curve at half-maximal effect.

SMILES	activity change, negative = inhibition	Potency
Cc1ccnc(NS(=O)(=O)c2ccc(N)cc2)n1	12.4% [at 42.5 µM]	–
O=C(CO)[C@@H](O)[C@H](O)[C@H](O)CO	-1.07%	–
CC(C)C(=O)OC(=O)C(C)C	4.93%	–
Cc1ccc(C(=O)c2ccc(CC(=O)O)n2C)cc1	12.3% [at 42.5 µM]	–
COc1cc(C(=O)NCc2ccc(OCCN(C)C)cc2)cc(OC)c1OC	-28.3% [at 42.5 µM]	–
CCCCOCCOC(=O)COc1cc(Cl)c(Cl)cc1Cl	14.2%	–
CN(C)CCCN(C)CCCN(C)C	5.39%	–
CC(=O)C1CCCCC1=O (stereo not given)	-15.4%	–
O=C(O)c1cn(C2CC2)c2cc(N3CCNCC3)c(F)cc2c1=O	7.83% [at 42.5 µM]	–
Cc1nc2ccc(CN(C)c3ccc(C(=O)N[C@@H](CCC(=O)O)C(=O)O)s3)cc2c(=O)[nH]1	4.52% [at 42.5 µM]	–
CCCCCCCCCCOc1cc2c(=O)c(C(=O)OCC)c[nH]c2cc1OCC	27.8% [at 8.39 µM]	–
CCOc1c(N2CCOCC2)cnn(C)c1=O	28.5% [at 42.5 µM]	–
C[N+](C)(C)CCCCCCCCCC[N+](C)(C)C	29.3% [at 42.5 µM]	–
CN1CCC(=C2c3ccccc3CCc3cccnc32)CC1	–	13.3 µM (active)
CCCC(C)C(=O)OCC (stereo not given)	5.86%	–
CCCCN1C=CN(C)C1	0.745% [at 19 µM]	–
CC1=C(C/C=C(\C)CCC[C@H](C)CCC[C@H](C)CCCC(C)C)C(=O)c2ccccc2C1=O	11.9% [at 42.5 µM]	–
CC(N)C12CC3CC(CC(C3)C1)C2 (stereo not given)	-28.2% [at 42.5 µM]	–
Cc1cccc(C)c1NC(=O)CC12CCCN1CCC2	-3.11% [at 42.5 µM]	–
CC(C)(C)OC(=O)c1cccc(N)c1	-4.67%	–

SMILES	activity change, negative = inhibition	Potency
Cc1ccc(-c2ccccc2C#N)cc1	8.79% [at 42.5 µM]	–
CC[N+](CC)(CC(=O)Nc1c(C)cccc1C)Cc1ccccc1 (tested in a mixture with another compound)	1.65% [at 42.5 µM]	–
CCOCC(C)O (stereo not given)	28.2%	–
CCCCOCCOC(=O)CCCCCCCCC(=O)OCCOCCCC	–	30.6 µM (active)
OCCCCCO	3.19%	–
CCCOC(=O)CC	4.07%	–
C[N+]12CCC(CC1)C(OC(=O)C(O)(c1ccccc1)c1ccccc1)C2 (stereo not given)	20.6% [at 42.5 µM]	–
CCOC(=O)COc1cc(-n2ncc(C(F)(F)F)c(C)c2=O)c(F)cc1Cl	17.8%	–
CC(C)COC(=O)c1ccc(N)cc1	2.59% [at 42.5 µM]	–
CC(C)(C)c1ccc(-c2ccc(C(C)(C)C)cc2)cc1	5.49%	–
CC1=NS(=O)(=O)c2cc(Cl)ccc2N1	16.9% [at 42.5 µM]	–
Nc1ccn([C@@H]2O[C@H](CO)[C@@H](O)C2O)c(=O)n1 (stereo not given in full)	0%	–
C[N+](C)(CCOc1ccccc1)Cc1cccs1	4.24% [at 42.5 µM]	–
C=C(C)C(=O)OCC(O)CO (stereo not given)	24.7% [at 42.5 µM]	–
CC(=O)OCC(=O)[C@@]1(O)[C@H](C)C[C@H]2[C@@H]3CCC4=CC(=O)C=C[C@]4(C)[C@@]3(F)[C@@H](O)C[C@@]21C	-15.1% [at 42.5 µM]	–
CCCC[N+](C)(CCCC)CCCC	5.5%	–
[K+]	2.88%	–
C1CCC2(CCCCO2)OC1	25.3%	–
CC(C#N)(CCC(=O)O)N=NC(C)(C#N)CCC(=O)O (stereo not given)	17.7%	–
CCC1C(=O)OCC1Cc1cncn1C (stereo not given)	5.13% [at 42.5 µM]	–
